According to PubChem BioAssay (Tox21):
Inconclusive results are not listed. Calls of active or inactive are those of the source. Calls follow the shape of the dose curve; as a rule, active = well fitted cell-killing curve with a large enough effect in the repeat runs; inconclusive = weak or mixed curves; inactive = flat fitted curve, though single readings scatter.

assay: qHTS assay to identify small molecule antagonists of the estrogen related receptor (ERR) signaling pathway - cell viability counter screen (AID 1224818); settings: ERR reporter cell line viability counter screen; series mostly up to 46.1 µM; viability change, negative = cytotoxic: at the top concentration;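 also: viability measured after 17.5 h of compound exposure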
Summary of the method: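 Compounds dissolved in DMSO were applied to ERR cells seeded at 2,000 per well 6 h earlier. Cell viability followed 17.5 h later via 30-min CellTiter-Fluor fluorescence.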
% is scaled to controls: 0 for no effect and ±100 for the full control effect.

Row | Compound | viability change, negative = cytotoxic
1 | CN(C)C/C=C(/c1ccc(Br)cc1)c1cccnc1 | -3.65% (inactive)
2 | CN(C)CC[C@@H](c1ccc(Br)cc1)c1ccccn1 | 8.26% (inactive)
3 | OC(CCN1CCCCC1)(c1ccccc1)C1CCCCC1 (stereo unspecified) | -4.35% (inactive)
4 | O=C(O)/C=C/c1cnc[nH]1 | 11.2% (inactive)

assay: qHTS assay to identify small molecule antagonists of the estrogen related receptor (ERR) signaling pathway from Tox21 library - cell viability counter screen (AID 1224834); settings: ERR reporter cells viability, CellTiter-Fluor, 17.5 h; series mostly up to 92.4 µM; viability change, negative = cytotoxic: at the top concentration; also: nearly all actives have a fitted effect of over 30% in size
Summary of the method: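 Seeded ERR cells were rested 6 h at 37 C/5% CO2 before compounds, positive and negative controls or DMSO were added. Incubation continued for 17.5 h, and viability was then quantified by CellTiter-Fluor fluorescence.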

Row | Compound | viability change, negative = cytotoxic
5 | Cc1ccc(C)o1 | 0.196% (inactive)
6 | CCCCCCCCCC(=O)OCC | 1.15% (inactive)
7 | CC[C@H](C)[C@@H](C(=O)O)n1sc2ccccc2c1=O | -4.54% (inactive)
8 | O=C(NS(=O)(=O)/C=C/c1cccs1)c1ccc(F)cc1Br | 0.0871% (inactive)
9 | CC(=O)O[C@H]1C[C@@H]2CC[C@@H]3[C@H](CC[C@@]4(C)[C@H]3C[C@H]([N+]3(C)CCCCC3)[C@@H]4OC(C)=O)[C@@]2(C)C[C@@H]1N1CCCCC1 | -0.153% [at 42.5 µM] (inactive)
10 | O=c1[nH]cnc2ccccc12 | -15.9% (inactive)
11 | Cc1ccc(C(=O)C(C)CN2CCCCC2)cc1 (stereo unspecified) | -2.59% [at 42.5 µM] (inactive)
12 | CC(C)c1ccccc1C(C)C | -2.31% (inactive)
13 | CC(C)(C)c1ccc(S)cc1 | 4.37% (inactive)
14 | CC(=O)[C@@]1(O)CC[C@H]2[C@@H]3C[C@H](C)C4=CC(=O)CC[C@]4(C)[C@H]3CC[C@@]21C | -3.43% [at 42.5 µM] (inactive)
15 | C#CCOC(=O)[C@@H](C)Oc1ccc(Oc2ncc(Cl)cc2F)cc1 | -0.311% (inactive)
16 | N#CCc1cccc(C(F)(F)F)c1 | -0.354% (inactive)
17 | CN(C)CC[C@@H](c1ccc(Br)cc1)c1ccccn1 | 2.68% [at 42.5 µM] (inactive)
18 | CC1=CC(=O)/C(=C(/C)O)C(=O)O1 | 3.09% (inactive)
19 | O=C(NN1CCCC1)NS(=O)(=O)c1ccc(Cl)cc1 | 3.38% [at 42.5 µM] (inactive)
20 | Nc1nc(N)c(-c2ccccc2)s1 | 6.02% [at 42.5 µM] (inactive)
21 | Oc1ccc(C(O)CNCCCCCCNCC(O)c2ccc(O)c(O)c2)cc1O (stereo unspecified) | -9.59% [at 42.5 µM] (inactive)
